Measurements as given in PubChem BioAssay (Tox21).
Results filed as inconclusive are left out. Activity calls are given as the source filed them. Calls follow the shape of the dose curve; as a rule, active = well fitted cell-killing curve with a large enough effect in the repeat runs; inconclusive = weak or mixed curves, or effect the other way; inactive = no such curve, though single readings can be large or run the other way.

Test: qHTS assay to identify small molecule antagonists of the peroxisome proliferator-activated receptor gamma (PPARg) signaling pathway - cell viability counter screen (AID 743194); also: nearly all actives have a fitted effect of over 55% in size
Conditions: PPARg-bla HEK293H viability, CellTiter-Glo luminescence, 17 h, co-treated with 50 nM rosiglitazone; series mostly up to 62.6 µM; activity change, negative = cytotoxicity: at the top concentration
Text: U.S. Tox21 Program National Center for Advancing Translational Sciences [NCATS] NIH Chemical Genomics Center [NCGC] U.S. Environmental Protection Agency [EPA] National Institutes of Environmental Health Sciences [NIEHS] National Toxicology Program [NTP] U.S. Food and Drug Administration [FDA] Tox21 Assay Overview: The peroxisome proliferator-activated receptors (PPARs) are lipid-activated transcription factors of the nuclear receptor superfamily with three distinct subtypes namely PPAR alpha, PPAR delta (also called PPAR beta) and PPAR gamma (PPARg). All these subtypes heterodimerize with Retinoid X receptor (RXR) and these heterodimers regulate transcription of various genes. PPAR-gamma receptor (glitazone receptor) is involved in the regulation of glucose and lipid metabolism. To identify the compounds that activate PPAR-gamma signaling, GeneBLAzer PPAR gamma UAS-bla HEK293H cell line (Invitrogen, Carlsbad, CA, USA) containing a beta-lactamase reporter gene under the control of an Upstream Activator Sequence (UAS) was used to screen the Tox21 compound library. The cytotoxicity of the Tox21 compound library against the PPARg-bla cell line was tested in parallel by measuring the cell viability using CellTiter-Glo assay in the same wells.
Tox21 Assay Protocol Summary: PPARg-bla cells were dispensed at 3000 cells/5uL/well in 1536-well black wall/clear bottom plates using a Multidrop Combi (Thermo Fisher Scientific, Waltham, MA) dispenser. After the assay plates were incubated at 37 C and 5% CO2 for 5 h, 23 nL of compounds dissolved in DMSO, positive controls or DMSO only was transferred to the assay plate by a Pintool station (Kalypsys, San Diego, CA), followed by addition of 1ul Rosiglitazone (50 nM, final concentration in the wells). The assay plates were incubated at 37 C for 17 h, and then 1 uL of LiveBLAzerTM B/G FRET substrate was added using a Bioraptr Flying Reagent Dispenser (FRD) workstation (Beckman Coulter, Indianapolis, IN, USA). The assay plates were incubated at room temperature for 1 h and fluorescence intensity was measured by an Envision plate reader (PerkinElmer, Shelton, CT). For cell viability readout that measures cytotoxicity, 4 ul/well of CellTiter-Glo reagent was added into the assay plates using a Flying Reagent Dispenser. After 30 min incubation at room temperature, the luminescence intensity in the plates was measured using a ViewLux plate reader (PerkinElmer).
% is scaled to controls: 0 for no effect and ±100 for the full control effect.

Row | Structure (SMILES) | activity change, negative = cytotoxicity
1 | Cc1ccnc(N)c1 | 9.38% (inactive)
2 | CC(C)(CO)C(O)C(=O)NCCCO (stereo not given) | -19.3% (inactive)
3 | C=CC(=O)CCCCC | -1.55% [at 81.1 µM] (inactive)
4 | CC(=O)Nc1ccc(OC(=O)c2ccccc2OC(C)=O)cc1 | 1.42% (inactive)
5 | ONc1ccccc1 | -13.1% [at 81.1 µM] (inactive)
6 | O=C1c2ccccc2C(=O)c2cc(Cl)ccc21 | 2.72% [at 5.95 µM] (inactive)
7 | COC(=O)c1cccc(Cl)c1 | -2.84% (inactive)
8 | CC(O)CC(C)O (stereo not given) | 2.08% (inactive)
9 | CC(=O)OC(C)=O | 9.42% [at 81.1 µM] (inactive)
10 | Cn1nnc2c(C(N)=O)ncn2c1=O | 1.78% (inactive)
11 | CC(C)OC(=O)OCOP(=O)(CO[C@H](C)Cn1cnc2c(N)ncnc21)OCOC(=O)OC(C)C | 12.5% (inactive)
12 | CC(C)C[C@@H]1[C@H](c2ccccc2)OC(=O)N1CCCN1CCCCCC1 | 10.6% (inactive)
13 | OCC(O)CN1CCN(c2ccccc2)CC1 (stereo not given) | 0.985% (inactive)
14 | CC1(C)CC(OC(=O)CCCCCCCCC(=O)OC2CC(C)(C)NC(C)(C)C2)CC(C)(C)N1 | -7.2% [at 29.1 µM] (inactive)
15 | O=C(CN1CCNCC1)NC1CCCCC1 | 0.795% (inactive)
16 | C=CC(=O)OCC1CCCO1 (stereo not given) | -24% (inactive)
17 | COC(=O)CCCCC(CCSS/C(CCO)=C(\C)N(C=O)Cc1cnc(C)nc1N)SC(C)=O (stereo not given) | -11.8% (inactive)
18 | c1ccc(-c2nn[nH]n2)cc1 | -12.1% (inactive)
19 | CCCCOC(=O)[C@H](C)O | -16.3% (inactive)
20 | CCCCCCCCCCOC(C)=O | 7.38% (inactive)

Row | Structure (SMILES) | activity change, negative = cytotoxicity
21 | c1ccc2cnccc2c1 | 3.07% (inactive)
22 | CCCC(=O)OCCC(C)CCC=C(C)C (stereo not given) | 0.411% (inactive)
23 | C=CCSSCCC | 4.23% (inactive)
24 | Cc1ncc([N+](=O)[O-])n1CC(C)O (stereo not given) | 1.38% (inactive)
25 | CC1(C)Cc2cccc(N)c2O1 | 0.22% (inactive)
26 | Fc1ccccc1 | 5.53% [at 81.1 µM] (inactive)
27 | CN(C)C(C)(C)CO | -18.6% (inactive)
28 | C/C(=C1\CCOC(=O)S1)N(C=O)Cc1cnc(C)nc1N | -7.6% (inactive)
29 | O=C(O)CNC(=O)CNC(=O)CNC(=O)CSC(=O)c1ccccc1 | 3.15% (inactive)
30 | CN1C[C@@H]2C[C@H]1CN2c1cc2c(cc1F)c(=O)c(C(=O)O)cn2C1CC1 | -0.282% [at 29.1 µM] (inactive)
31 | Cc1c(Cl)cccc1Cl | -14.9% (inactive)
32 | CC1CCc2c(N3CCC(O)CC3)c(F)cc3c(=O)c(C(=O)O)cn1c23 (stereo not given) | 19.5% (inactive)
33 | C=CCN1C[C@H](C(=O)N(CCCN(C)C)C(=O)NCC)C[C@@H]2c3cccc4[nH]cc(c34)C[C@H]21 | -2.32% (inactive)
34 | CN(C)CC/C=C1/c2ccccc2COc2ccc(CC(=O)O)cc21 | -1.04% (inactive)
35 | C=Cc1ccc(C(C)(C)C)cc1 | 6.4% (inactive)
36 | CN1CCOC(c2ccccc2)c2ccccc2C1 (stereo not given) | -14.6% (inactive)
37 | CCCC(=O)Nc1ccc(OCC(O)CNC(C)C)c(C(C)=O)c1 (stereo not given) | 0.14% (inactive)
38 | CCCCCC/C=C/C(=O)OC | 4.57% (inactive)
39 | CCO[Si](CC)(OCC)OCC | -22.9% (inactive)
40 | OC1(c2ccc(Cl)cc2)CCNCC1 | 5.96% (inactive)
